In PubChem BioAssay (NCATS):
Results filed as inconclusive are left out. Unless noted, calls come from the whole dose curve; as a rule, active = well fitted curve in either direction with a large enough effect (not every such curve was filed as active); inconclusive = small, poorly fitted or top-dose-only effect, or another doubt; inactive = flat fitted curve, though single readings scatter.

Key:
[1] = AP1 Signaling Pathway (AID 357); settings: ME-180 AP-1-bla reporter, EGF-induced, beta-lactamase ratio, 5 h; at 17.2 µM (top of the series) unless noted; note: % is set by controls: 0 for no effect and ±100 for the full control effect
In short: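 AP-1-bla ME-180 cells with beta-lactamase reporter under AP-1 response element, stimulated with EC50 EGF; compounds titrated, 5 hours at 37 degrees Celsius. CCF4 read at 460/530 nm ratio; positive and negative modulators judged by AC50.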

[2] = NFAT Signaling Pathway (AID 444); settings: Jurkat NFAT-bla M1, carbachol, beta-lactamase ratio, 5 h; at 17.2 µM (top of the series) unless noted;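 note: carbachol stimulus at about its EC50 of 1 µM final; % is set by controls: 0 for no effect and ±100 for the full control effect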
In short: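 Read-out: CCF4 FRET ratio (460 nm/530 nm) after 1 h RT dye loading, used for %activity and AC50 from titration series. Cells: Jurkat NFAT-β-lactamase/M1 line, treated with compound plus 1 uM carbachol for 5 h, 37 °C.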

[3] = Stat Signaling Pathway (AID 446); settings: ME-180 SIE beta-lactamase reporter, IL-6 stimulated, 5 h; at 17.2 µM (top of the series) unless noted;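 note: ME-180 cervical cancer cells given 40 pM IL-6 alongside compound; SIE-controlled beta-lactamase reporter measured as 460/530 nm FRET emission ratio; % is set by controls: 0 for no effect and ±100 for the full control effect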
In short: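 Reporter line: ME-180 cervical carcinoma, SIE-beta-lactamase. Treatment: compound with 40 pM IL-6, 5 hrs, 37 C, in low-serum OPTI-MEM with 10 mM HEPES pH 7.3. Detection: 460/530 nm fluorescence.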

[4] = target: Glucocorticoid receptor (Homo sapiens) (UniProt P04150); assay: GR-GFP Redistribution (AID 450;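 active = compounds whose dose series gives a full or clear partial fitted curve of increased nuclear translocation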; note: potency is the fitted concentration of half-maximal effect)
Sequence of Glucocorticoid receptor (Homo sapiens) (P04150 whole entry, looked up): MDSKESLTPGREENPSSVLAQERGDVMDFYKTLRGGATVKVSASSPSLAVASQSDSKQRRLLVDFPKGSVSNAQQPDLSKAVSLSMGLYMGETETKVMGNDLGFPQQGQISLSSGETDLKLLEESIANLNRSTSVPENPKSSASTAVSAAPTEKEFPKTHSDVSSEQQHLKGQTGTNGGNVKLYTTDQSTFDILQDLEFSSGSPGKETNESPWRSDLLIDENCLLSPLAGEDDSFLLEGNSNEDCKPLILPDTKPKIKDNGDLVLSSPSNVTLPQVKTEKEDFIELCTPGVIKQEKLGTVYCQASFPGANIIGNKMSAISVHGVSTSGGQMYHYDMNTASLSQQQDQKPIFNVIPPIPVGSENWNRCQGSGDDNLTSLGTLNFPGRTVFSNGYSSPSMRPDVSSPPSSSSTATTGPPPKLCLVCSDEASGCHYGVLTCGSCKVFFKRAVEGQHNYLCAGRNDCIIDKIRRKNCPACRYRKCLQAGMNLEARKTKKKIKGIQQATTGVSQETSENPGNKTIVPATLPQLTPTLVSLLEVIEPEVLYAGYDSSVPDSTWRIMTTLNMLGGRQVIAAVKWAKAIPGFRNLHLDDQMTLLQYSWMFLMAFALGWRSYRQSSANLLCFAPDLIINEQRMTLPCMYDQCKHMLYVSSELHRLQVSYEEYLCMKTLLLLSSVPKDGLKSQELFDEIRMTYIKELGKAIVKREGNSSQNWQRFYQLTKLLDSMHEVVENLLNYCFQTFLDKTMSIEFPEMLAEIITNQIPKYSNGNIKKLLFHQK

CCN(CC)CCN1C(=O)C(=O)/C(=C(/O)c2c(C)[nH]c(C(=O)OC)c2C)C1c1ccccc1 (stereo not given)
inactive: activity change, negative = inhibition [1] 2.47% | activity change, negative = inhibition [2] -8.53% | activity, negative = inhibition [3] -3.34% | Potency [4] > 20.6 µM

CC1(C)Cc2c(sc3nc4n(c(=O)c23)CCC4)CO1
inactive: activity change, negative = inhibition [1] -2.8% | activity change, negative = inhibition [2] 2.28% | activity, negative = inhibition [3] -2.43% | Potency [4] > 20.6 µM

CCC(=O)Nc1cccc(-c2nnc(SCC(=O)NCc3ccco3)n2C)c1
inactive: activity change, negative = inhibition [1] -2.45% | activity change, negative = inhibition [2] 6.34% | activity, negative = inhibition [3] -2.86% | Potency [4] > 20.6 µM

COc1ccc2[nH]c(C)c(C(=O)CN3CCN(C(=O)c4ccco4)CC3)c2c1
inactive: activity change, negative = inhibition [1] -11.2% | activity change, negative = inhibition [2] -1.42% | activity, negative = inhibition [3] -3.32% | Potency [4] > 20.6 µM

CC(=O)OC12CC3CC(C1)C(=NO)C(C3)C2
inactive: activity change, negative = inhibition [1] 9.34% | activity change, negative = inhibition [2] 1.23% | activity, negative = inhibition [3] 13.8% | Potency [4] > 20.6 µM

CCOC(=O)CNC(=O)CNC(=O)c1ccc(OC)cc1
inactive: activity change, negative = inhibition [1] 8.37% | activity change, negative = inhibition [2] -1.87% | activity, negative = inhibition [3] 14.1% | Potency [4] > 20.6 µM

CCC(c1c(C)n(C)n(-c2ccccc2)c1=O)c1c(C)n(C)n(-c2ccccc2)c1=O
inactive: activity change, negative = inhibition [1] 6.29% | activity change, negative = inhibition [2] 9.43% | activity, negative = inhibition [3] 10.1% | Potency [4] > 20.6 µM

Cn1c(=O)c2c(nc(Br)n2Cc2ccc3ccccc3c2)n(C)c1=O
inactive: activity change, negative = inhibition [1] -1.43% | activity change, negative = inhibition [2] -13.6% | activity, negative = inhibition [3] -5.3% | Potency [4] > 20.6 µM

COc1ccc(OCC(=O)OCCN(C)C)cc1
inactive: activity change, negative = inhibition [1] 7.78% | activity change, negative = inhibition [2] 11.6% | activity, negative = inhibition [3] -3.32% | Potency [4] > 20.6 µM

CSc1nc2sc3c(c2c2nnnn12)CC(C)(C)OC3
inactive: activity change, negative = inhibition [1] -8.22% | activity change, negative = inhibition [2] -19.6% | activity, negative = inhibition [3] 15.4% | Potency [4] > 20.6 µM

COCCCn1c2nc3ccccc3nc2c2c(=O)n(-c3ccccc3OC)c(C)nc21
inactive: activity change, negative = inhibition [1] -7.38% | activity change, negative = inhibition [2] -8.29% | activity, negative = inhibition [3] 5.28% | Potency [4] > 20.6 µM

O=P(O)(c1ccccc1)c1ccccc1O
inactive: activity change, negative = inhibition [1] 6.62% | activity change, negative = inhibition [2] 7.27% | activity, negative = inhibition [3] 8.28% | Potency [4] > 20.6 µM

COC(=O)C(NC(=O)c1ccc(F)cc1)(Nc1nc(C)cs1)C(F)(F)F (stereo not given)
inactive: activity change, negative = inhibition [1] -0.49% | activity change, negative = inhibition [2] -21.1% | activity, negative = inhibition [3] -10.7% | Potency [4] > 20.6 µM

CCCOc1ccc(N2C(=O)CC(N(CCC)C(=O)CCC(=O)O)C2=O)cc1 (stereo not given)
inactive: activity change, negative = inhibition [1] 3.59% | activity change, negative = inhibition [2] 18.7% | activity, negative = inhibition [3] 6.31% | Potency [4] > 20.6 µM

O=C(O)C1[C@H]2C(=O)N(Cc3cccs3)C[C@]23C=C[C@H]1O3 (stereo not given in full)
inactive: activity change, negative = inhibition [1] 4.68% | activity change, negative = inhibition [2] -3.3% | activity, negative = inhibition [3] 2.6% | Potency [4] > 20.6 µM

O=C(c1ccco1)N1CCN(c2ncnc3c2[nH]c2ccccc23)CC1
inactive: activity change, negative = inhibition [1] -12% | activity change, negative = inhibition [2] 11% | activity, negative = inhibition [3] -16.9% | Potency [4] > 20.6 µM

CCCOc1ccc(C2NC(=O)NC2=O)cc1 (stereo not given)
inactive: activity change, negative = inhibition [1] 5.97% | activity change, negative = inhibition [2] 9.35% | activity, negative = inhibition [3] -1.78% | Potency [4] > 20.6 µM

Cc1c(C(=O)O)sc(=S)n1-c1ccccc1
inactive: activity change, negative = inhibition [1] 11% | activity change, negative = inhibition [2] 2.74% | activity, negative = inhibition [3] 4.36% | Potency [4] > 20.6 µM

Cc1nc(=O)c(-c2ccccc2)c(C)n1-c1ccc(S(N)(=O)=O)cc1
inactive: activity change, negative = inhibition [1] 7.15% | activity change, negative = inhibition [2] -1.07% | activity, negative = inhibition [3] 7.76% | Potency [4] > 20.6 µM

N#CCCn1cnc2c(=S)nc[nH]c21
inactive: activity change, negative = inhibition [1] 16.8% | activity change, negative = inhibition [2] 11.2% | activity, negative = inhibition [3] 11.6% | Potency [4] > 20.6 µM

O=C(Nc1ccc2c(c1)OCO2)c1cncc(Br)c1
inactive: activity change, negative = inhibition [1] -12.1% | activity change, negative = inhibition [2] -3.16% | activity, negative = inhibition [3] -14.9% | Potency [4] > 20.6 µM

Cc1ccc(C2C(C(=O)c3cc4ccccc4o3)=C(O)C(=O)N2CCCN(C)C)cc1 (stereo not given)
inactive: activity change, negative = inhibition [1] 4.95% | activity change, negative = inhibition [2] -2.86% | activity, negative = inhibition [3] 1.75% | Potency [4] > 20.6 µM

COc1ccc(/C(O)=C2/C(=O)C(=O)N(CCN3CCOCC3)C2c2cccnc2)cc1OC (stereo not given)
inactive: activity change, negative = inhibition [1] -2.7% | activity change, negative = inhibition [2] 7.11% | activity, negative = inhibition [3] 6.33% | Potency [4] > 20.6 µM

CCOC(=O)c1ccc(-n2c(=O)[nH]c3ccccc3c2=O)cc1
inactive: activity change, negative = inhibition [1] 3.86% | activity change, negative = inhibition [2] 6.82% | activity, negative = inhibition [3] 2.95% | Potency [4] > 20.6 µM

Cc1cc(CC(=O)O)c(C)cc1CC(=O)O
inactive: activity change, negative = inhibition [1] 11.9% | activity change, negative = inhibition [2] 2.75% | activity, negative = inhibition [3] 2.12% | Potency [4] > 20.6 µM
